Assay results taken from the supplement of paper PMC10849652.
Targets with a hit are over-represented here; the source holds about 7,900 in all. About 0.6% of all pairs of compound and target were hits.

Experiments:
Assay in all cases: log2 fold change, soluble protein after heating vs DMSO (PISA); higher = thermal stabilisation; K562 cells, 10 uM, 30 min; active = over 0.2 and 3.5 SD of the protein, either way, in both replicates (recomputed)
[1] = compound: CC1=C(C=C(C=C1)NC(=O)C2=CC(=CC=C2)C(C)(C)C#N)NC3=CC4=C(C=C3)N=CN(C4=O)C
Procedure, shortened: (§1)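 Thermal stability values are relative to control samples and come from duplicates. They are expressed as log2 fold changes. For measurement, K562 cells (2×10^6 cells/mL) received 10 μM compound for 30 min, and aliquots were heated for 3 min over 48°C-58°C, pooled, and extracted at 4°C in PBS with 0.5% NP-40. Soluble protein, the supernatant after 21,000xg for 90 min, was quantified by TMTpro 16plex LC-MS/MS with equalised channel sums.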

[2] = compound: CC1=C(C=C(C=C1)NC(=O)C2=CC(=CC=C2)N(C)C)NC(=O)C3=CC=C(C=C3)O
Procedure, shortened: as §1

[3] = compound: CC1=CC=C(C=C1)SC2=C3C=C(SC3=CN=C2)C(=O)N
Procedure, shortened: as §1

[4] = compound: CC1=NC(=CC=C1)C2=C(N=C(N2)C(C)(C)C)C3=CC4=NC=CN=C4C=C3
Procedure, shortened: as §1

Nexturastat A = compound: CCCCN(Cc1ccc(C(=O)NO)cc1)C(=O)Nc1ccccc1 [Nexturastat A]
Procedure, shortened: as §1

vemurafenib = compound: CCCS(=O)(=O)Nc1ccc(F)c(C(=O)c2c[nH]c3ncc(-c4ccc(Cl)cc4)cc23)c1F [vemurafenib]
Procedure, shortened: as §1

[5] = compound: CCCS(=O)(=O)Nc1ccc(F)c(C(=O)c2c[nH]c3ncc(Cl)cc23)c1F
Procedure, shortened: as §1

[6] = compound: CCCc1cc(C)[nH]c(=O)c1CNC(=O)c1cc(-c2ccnc(N3CCN(C)CC3)c2)cc2c1cnn2C(C)C
Procedure, shortened: as §1

givinostat = compound: CCN(CC)Cc1ccc2cc(COC(=O)Nc3ccc(C(=O)NO)cc3)ccc2c1 [givinostat]
Procedure, shortened: as §1

barasertib = compound: CCN(CCCOc1ccc2c(Nc3cc(CC(=O)Nc4cccc(F)c4)[nH]n3)ncnc2c1)CCOP(=O)(O)O [barasertib]
Procedure, shortened: as §1

Sequence of UniProt Q8NF50 (Q8NF50 whole entry, looked up): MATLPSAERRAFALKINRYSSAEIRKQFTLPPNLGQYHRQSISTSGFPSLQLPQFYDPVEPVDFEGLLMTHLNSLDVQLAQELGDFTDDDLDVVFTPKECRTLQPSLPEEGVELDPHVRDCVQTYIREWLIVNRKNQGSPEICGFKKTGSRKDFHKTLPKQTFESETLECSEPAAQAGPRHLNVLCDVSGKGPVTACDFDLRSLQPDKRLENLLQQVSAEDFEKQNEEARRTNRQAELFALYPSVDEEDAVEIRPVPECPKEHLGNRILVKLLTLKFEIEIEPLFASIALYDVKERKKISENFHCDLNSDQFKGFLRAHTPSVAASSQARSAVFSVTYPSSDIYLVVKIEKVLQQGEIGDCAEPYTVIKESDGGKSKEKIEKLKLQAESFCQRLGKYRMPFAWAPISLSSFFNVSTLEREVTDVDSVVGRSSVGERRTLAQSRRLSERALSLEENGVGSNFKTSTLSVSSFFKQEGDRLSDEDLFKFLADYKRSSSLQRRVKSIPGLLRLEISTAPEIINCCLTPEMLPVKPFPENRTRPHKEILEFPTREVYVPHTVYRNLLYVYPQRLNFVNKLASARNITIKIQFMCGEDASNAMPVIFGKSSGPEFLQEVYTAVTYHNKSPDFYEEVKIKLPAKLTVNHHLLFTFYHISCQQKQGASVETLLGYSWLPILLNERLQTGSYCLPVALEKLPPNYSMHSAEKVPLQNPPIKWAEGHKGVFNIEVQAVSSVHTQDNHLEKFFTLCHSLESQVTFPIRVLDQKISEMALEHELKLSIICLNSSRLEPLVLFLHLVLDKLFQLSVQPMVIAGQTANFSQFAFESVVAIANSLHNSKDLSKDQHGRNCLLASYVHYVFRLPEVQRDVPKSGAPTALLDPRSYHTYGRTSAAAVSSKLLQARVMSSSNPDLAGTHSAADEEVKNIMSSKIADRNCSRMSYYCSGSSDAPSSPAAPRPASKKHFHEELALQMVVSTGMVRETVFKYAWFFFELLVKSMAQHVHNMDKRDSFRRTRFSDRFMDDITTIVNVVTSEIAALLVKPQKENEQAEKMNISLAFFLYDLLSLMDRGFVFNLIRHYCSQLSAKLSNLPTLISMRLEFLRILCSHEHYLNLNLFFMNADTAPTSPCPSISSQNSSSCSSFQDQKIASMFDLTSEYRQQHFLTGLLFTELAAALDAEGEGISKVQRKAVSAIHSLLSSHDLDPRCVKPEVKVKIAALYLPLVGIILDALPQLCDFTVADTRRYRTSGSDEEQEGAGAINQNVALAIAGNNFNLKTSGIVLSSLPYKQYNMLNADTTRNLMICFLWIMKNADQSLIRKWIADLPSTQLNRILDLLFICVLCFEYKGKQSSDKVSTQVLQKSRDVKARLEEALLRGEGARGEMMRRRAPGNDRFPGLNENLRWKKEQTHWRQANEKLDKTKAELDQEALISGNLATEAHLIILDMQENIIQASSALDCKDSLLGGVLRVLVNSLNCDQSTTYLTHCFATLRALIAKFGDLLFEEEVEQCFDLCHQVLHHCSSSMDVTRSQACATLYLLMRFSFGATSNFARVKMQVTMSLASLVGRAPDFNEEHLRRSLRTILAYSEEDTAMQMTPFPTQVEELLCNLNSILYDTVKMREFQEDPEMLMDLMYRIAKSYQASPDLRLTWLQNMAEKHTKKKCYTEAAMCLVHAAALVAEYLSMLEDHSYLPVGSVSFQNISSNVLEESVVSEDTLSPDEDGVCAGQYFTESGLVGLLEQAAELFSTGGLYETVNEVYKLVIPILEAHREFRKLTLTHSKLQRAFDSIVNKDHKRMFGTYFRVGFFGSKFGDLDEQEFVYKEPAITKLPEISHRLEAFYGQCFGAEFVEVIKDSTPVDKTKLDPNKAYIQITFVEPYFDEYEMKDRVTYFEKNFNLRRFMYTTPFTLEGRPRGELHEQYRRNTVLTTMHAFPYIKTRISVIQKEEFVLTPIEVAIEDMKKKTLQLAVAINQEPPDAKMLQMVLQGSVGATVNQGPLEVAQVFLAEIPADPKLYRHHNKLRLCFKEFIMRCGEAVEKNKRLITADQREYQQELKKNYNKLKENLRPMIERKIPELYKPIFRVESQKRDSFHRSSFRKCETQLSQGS
Sequence of UniProt Q8IYI6 (Q8IYI6 whole entry, looked up): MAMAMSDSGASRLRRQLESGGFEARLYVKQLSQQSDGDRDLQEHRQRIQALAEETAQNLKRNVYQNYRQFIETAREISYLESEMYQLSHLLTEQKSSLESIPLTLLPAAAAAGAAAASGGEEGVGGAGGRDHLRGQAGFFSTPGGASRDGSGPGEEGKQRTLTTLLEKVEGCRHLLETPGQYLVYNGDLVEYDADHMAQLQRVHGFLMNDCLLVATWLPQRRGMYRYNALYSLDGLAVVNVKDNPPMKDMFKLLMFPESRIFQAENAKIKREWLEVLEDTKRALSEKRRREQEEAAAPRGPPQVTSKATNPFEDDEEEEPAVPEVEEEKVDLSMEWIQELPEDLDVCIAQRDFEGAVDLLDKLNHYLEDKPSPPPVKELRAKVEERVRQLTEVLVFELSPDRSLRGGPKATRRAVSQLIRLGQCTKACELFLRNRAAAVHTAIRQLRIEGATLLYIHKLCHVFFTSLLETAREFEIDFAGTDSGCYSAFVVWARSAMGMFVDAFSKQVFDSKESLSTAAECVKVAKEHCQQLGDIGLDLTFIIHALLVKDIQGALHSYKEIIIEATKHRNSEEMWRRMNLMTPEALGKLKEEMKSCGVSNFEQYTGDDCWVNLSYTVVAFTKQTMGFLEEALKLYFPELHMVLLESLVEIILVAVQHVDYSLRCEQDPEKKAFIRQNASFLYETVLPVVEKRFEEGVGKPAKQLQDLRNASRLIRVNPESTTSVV
Sequence of UniProt Q16643 (Q16643 whole entry, looked up): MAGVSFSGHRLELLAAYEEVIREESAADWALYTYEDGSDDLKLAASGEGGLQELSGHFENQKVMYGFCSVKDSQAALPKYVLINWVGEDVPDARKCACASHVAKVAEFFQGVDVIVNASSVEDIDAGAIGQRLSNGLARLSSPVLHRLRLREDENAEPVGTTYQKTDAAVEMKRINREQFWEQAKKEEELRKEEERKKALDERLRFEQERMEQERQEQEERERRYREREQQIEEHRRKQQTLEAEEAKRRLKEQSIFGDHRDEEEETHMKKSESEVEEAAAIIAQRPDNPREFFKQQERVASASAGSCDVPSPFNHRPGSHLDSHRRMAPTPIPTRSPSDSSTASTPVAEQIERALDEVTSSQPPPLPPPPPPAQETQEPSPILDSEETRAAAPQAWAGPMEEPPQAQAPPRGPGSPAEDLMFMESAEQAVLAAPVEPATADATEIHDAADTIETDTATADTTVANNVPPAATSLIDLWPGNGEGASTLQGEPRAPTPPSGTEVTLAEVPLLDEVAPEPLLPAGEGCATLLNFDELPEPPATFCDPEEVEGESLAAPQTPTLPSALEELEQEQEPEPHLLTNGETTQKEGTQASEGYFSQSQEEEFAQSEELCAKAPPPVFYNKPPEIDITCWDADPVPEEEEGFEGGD
Sequence of UniProt Q96GQ7 (Q96GQ7 whole entry, looked up): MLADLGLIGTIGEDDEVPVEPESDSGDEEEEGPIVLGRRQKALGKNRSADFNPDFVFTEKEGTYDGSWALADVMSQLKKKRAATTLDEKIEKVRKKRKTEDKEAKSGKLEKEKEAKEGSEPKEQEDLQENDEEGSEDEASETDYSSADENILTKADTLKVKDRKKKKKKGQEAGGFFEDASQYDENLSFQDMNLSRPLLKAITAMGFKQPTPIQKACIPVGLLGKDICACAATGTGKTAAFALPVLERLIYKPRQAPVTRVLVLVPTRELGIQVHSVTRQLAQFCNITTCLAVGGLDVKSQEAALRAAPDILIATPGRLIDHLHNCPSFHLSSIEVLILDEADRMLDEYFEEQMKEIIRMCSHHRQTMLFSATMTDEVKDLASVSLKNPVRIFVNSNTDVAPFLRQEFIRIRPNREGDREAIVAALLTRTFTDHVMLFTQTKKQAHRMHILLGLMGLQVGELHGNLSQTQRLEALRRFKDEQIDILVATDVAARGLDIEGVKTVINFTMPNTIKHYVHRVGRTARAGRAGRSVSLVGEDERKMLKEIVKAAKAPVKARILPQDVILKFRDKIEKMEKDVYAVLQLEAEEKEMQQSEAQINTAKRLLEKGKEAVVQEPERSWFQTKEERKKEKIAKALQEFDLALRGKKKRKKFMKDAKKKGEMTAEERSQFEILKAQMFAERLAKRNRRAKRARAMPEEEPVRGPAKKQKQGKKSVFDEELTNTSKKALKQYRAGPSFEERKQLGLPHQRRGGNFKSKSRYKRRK
Sequence of UniProt Q9Y5Q0 (Q9Y5Q0 whole entry, looked up): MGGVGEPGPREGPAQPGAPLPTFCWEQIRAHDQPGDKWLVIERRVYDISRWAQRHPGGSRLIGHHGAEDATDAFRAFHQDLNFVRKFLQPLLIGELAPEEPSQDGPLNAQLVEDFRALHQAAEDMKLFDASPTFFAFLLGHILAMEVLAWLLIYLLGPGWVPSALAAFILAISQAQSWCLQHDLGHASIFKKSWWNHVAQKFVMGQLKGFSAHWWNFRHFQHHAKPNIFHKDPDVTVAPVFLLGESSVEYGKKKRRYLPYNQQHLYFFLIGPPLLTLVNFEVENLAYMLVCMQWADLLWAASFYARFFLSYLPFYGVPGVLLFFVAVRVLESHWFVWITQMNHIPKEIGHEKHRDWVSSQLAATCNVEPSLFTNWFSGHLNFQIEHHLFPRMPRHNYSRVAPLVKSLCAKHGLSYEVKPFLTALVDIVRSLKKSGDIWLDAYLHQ
Sequence of UniProt Q8TCE6 (Q8TCE6 whole entry, looked up): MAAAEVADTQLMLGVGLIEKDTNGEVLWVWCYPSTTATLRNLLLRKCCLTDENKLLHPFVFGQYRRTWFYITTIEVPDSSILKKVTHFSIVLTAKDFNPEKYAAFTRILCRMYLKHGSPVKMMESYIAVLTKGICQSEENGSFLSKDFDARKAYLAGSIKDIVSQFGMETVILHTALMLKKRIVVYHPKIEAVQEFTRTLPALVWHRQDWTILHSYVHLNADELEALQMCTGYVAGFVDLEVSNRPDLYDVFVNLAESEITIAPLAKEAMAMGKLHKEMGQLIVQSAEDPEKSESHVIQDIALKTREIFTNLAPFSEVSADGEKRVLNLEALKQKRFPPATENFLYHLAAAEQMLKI

| Target | log2 fold change [1] | log2 fold change [2] | log2 fold change [3] | log2 fold change [4] | log2 fold change (Nexturastat A) | log2 fold change (vemurafenib) | log2 fold change [5] | log2 fold change [6] | log2 fold change (givinostat) | log2 fold change (barasertib) |
| --- | --- | --- | --- | --- | --- | --- | --- | --- | --- | --- |
| EXOC8 (UniProt Q8IYI6) | 0.035 (inactive) | -0.085 (inactive) | 0.037 (inactive) | 0.016 (inactive) | -0.087 (inactive) | 0.048 (inactive) | 0.01 (inactive) | -0.091 (inactive) | 0.028 (inactive) | 0.048 (inactive) |
| DCAF6 isoform 3 (UniProt Q58WW2) | 0.016 (inactive) | -0.035 (inactive) | -0.034 (inactive) | -0.037 (inactive) | -0.041 (inactive) | -0.032 (inactive) | -0.047 (inactive) | 0.011 (inactive) | -0.058 (inactive) | 0.008 (inactive) |
| ELF1 (UniProt P32519) | 0.056 (inactive) | -0.05 (inactive) | 0 (inactive) | 0.033 (inactive) | -0.051 (inactive) | – | 0.091 (inactive) | – | 0.152 (inactive) | – |
| FAM160B1 (UniProt Q5W0V3) | 0.033 (inactive) | 0.128 (inactive) | -0.019 (inactive) | 0.051 (inactive) | -0.023 (inactive) | 0.149 (inactive) | 0.034 (inactive) | 0.014 (inactive) | 0.016 (inactive) | 0.109 (inactive) |
| DYNC1I2 isoform 5 (UniProt Q13409) | -0.008 (inactive) | -0.03 (inactive) | -0.006 (inactive) | 0.028 (inactive) | 0.043 (inactive) | -0.009 (inactive) | 0.005 (inactive) | -0.007 (inactive) | -0.005 (inactive) | -0.013 (inactive) |
| DAXX (UniProt Q9UER7) | 0.019 (inactive) | -0.02 (inactive) | 0.031 (inactive) | -0.165 (inactive) | – | -0.058 (inactive) | 0.031 (inactive) | – | 0.352 (inactive) | -0.025 (inactive) |
| CTSH (UniProt P09668) | -0.007 (inactive) | 0.066 (inactive) | 0.013 (inactive) | 0.093 (inactive) | -0.047 (inactive) | 0.023 (inactive) | -0.034 (inactive) | 0.157 (inactive) | 0.003 (inactive) | -0.019 (inactive) |
| DBN1 isoform 3 (UniProt Q16643) | -0.079 (inactive) | 0.045 (inactive) | 0.016 (inactive) | -0.002 (inactive) | 0.104 (inactive) | 0.075 (inactive) | 0.032 (inactive) | -0.062 (inactive) | -0.026 (inactive) | -0.038 (inactive) |
| EPHB4 (UniProt P54760) | 0.057 (inactive) | -0.07 (inactive) | 0.392 (inactive) | – | – | – | -0.126 (inactive) | 0.001 (inactive) | – | – |
| DDOST (UniProt P39656) | 0.03 (inactive) | -0.013 (inactive) | -0.031 (inactive) | 0.016 (inactive) | -0.01 (inactive) | 0.003 (inactive) | -0.006 (inactive) | -0.001 (inactive) | 0.006 (inactive) | 0.008 (inactive) |
| CWF19L2 (UniProt Q2TBE0) | -0.048 (inactive) | 0.046 (inactive) | 0.166 (inactive) | -0.038 (inactive) | – | – | -0.057 (inactive) | – | 0.035 (inactive) | – |
| FADS3 (UniProt Q9Y5Q0) | 0.031 (inactive) | -0.002 (inactive) | -0.012 (inactive) | 0.031 (inactive) | -0.096 (inactive) | 0.01 (inactive) | 0.026 (inactive) | -0.069 (inactive) | -0.108 (inactive) | 0.042 (inactive) |
| CYB561A3 isoform 2 (UniProt Q8NBI2) | 0.051 (inactive) | 0.025 (inactive) | -0.074 (inactive) | 0.02 (inactive) | – | – | 0.059 (inactive) | -0.086 (inactive) | 0.033 (inactive) | -0.057 (inactive) |
| CTSA (UniProt P10619) | -0.033 (inactive) | 0.011 (inactive) | -0.02 (inactive) | 0.003 (inactive) | -0.016 (inactive) | -0.013 (inactive) | -0.039 (inactive) | -0.047 (inactive) | 0.117 (inactive) | 0 (inactive) |
| FAAP100 (UniProt Q0VG06) | -0.004 (inactive) | -0.001 (inactive) | -0.039 (inactive) | 0.066 (inactive) | -0.327 (active) | 0 (inactive) | -0.033 (inactive) | 0.167 (inactive) | 0.024 (inactive) | 0.051 (inactive) |
| DFFB (UniProt O76075) | -0.023 (inactive) | -0.013 (inactive) | 0.013 (inactive) | 0.019 (inactive) | -0.04 (inactive) | 0.055 (inactive) | 0 (inactive) | -0.109 (inactive) | -0.059 (inactive) | 0.034 (inactive) |
| DDX27 (UniProt Q96GQ7) | -0.026 (inactive) | -0.057 (inactive) | – | -0.293 (inactive) | 0.249 (inactive) | -0.25 (inactive) | – | -0.142 (inactive) | 0.081 (inactive) | – |
| DDX11 (UniProt Q96FC9) | -0.04 (inactive) | 0.052 (inactive) | -0.035 (inactive) | 0.043 (inactive) | -0.011 (inactive) | -0.072 (inactive) | 0 (inactive) | -0.006 (inactive) | -0.029 (inactive) | 0.125 (inactive) |
| DOCK8 (UniProt Q8NF50) | -0.094 (inactive) | -0.051 (inactive) | – | -0.086 (inactive) | 0.468 (inactive) | 0.134 (inactive) | – | 0.093 (inactive) | 0.245 (inactive) | 0.055 (inactive) |
| DDX4 (UniProt Q9NQI0) | -0.451 (inactive) | 0.035 (inactive) | -0.328 (inactive) | -0.336 (inactive) | 0.263 (inactive) | -0.569 (inactive) | -0.447 (inactive) | 0.327 (inactive) | 0.271 (inactive) | -0.094 (inactive) |
| CUX1 isoform 2 (UniProt Q13948) | -0.07 (inactive) | 0.007 (inactive) | -0.003 (inactive) | -0.031 (inactive) | 0.051 (inactive) | 0.074 (inactive) | 0.077 (inactive) | -0.011 (inactive) | -0.049 (inactive) | 0.038 (inactive) |
| DENND10 (UniProt Q8TCE6) | 0.022 (inactive) | 0.036 (inactive) | 0.029 (inactive) | – | -0.119 (inactive) | -0.023 (inactive) | 0.01 (inactive) | -0.023 (inactive) | 0.131 (inactive) | 0.036 (inactive) |
| FAM83D (UniProt Q9H4H8) | 0.008 (inactive) | -0.029 (inactive) | 0.028 (inactive) | 0.018 (inactive) | 0.102 (inactive) | 0.041 (inactive) | 0.097 (inactive) | 0.016 (inactive) | 0.103 (inactive) | 0.128 (inactive) |
| CTSZ (UniProt Q9UBR2) | -0.009 (inactive) | -0.004 (inactive) | 0.025 (inactive) | 0.002 (inactive) | -0.009 (inactive) | -0.026 (inactive) | -0.045 (inactive) | -0.017 (inactive) | 0.152 (inactive) | 0.027 (inactive) |
| FAM177A1 isoform 2 (UniProt Q8N128) | -0.071 (inactive) | 0.152 (inactive) | 0.101 (inactive) | 0.039 (inactive) | -0.064 (inactive) | -0.061 (inactive) | 0.014 (inactive) | -0.02 (inactive) | -0.045 (inactive) | 0.037 (inactive) |
| EIF4G3 isoform 3 (UniProt O43432) | -0.024 (inactive) | 0.01 (inactive) | 0 (inactive) | -0.015 (inactive) | – | 0.047 (inactive) | 0.002 (inactive) | 0.067 (inactive) | 0.08 (inactive) | 0.059 (inactive) |
| FAM241A (UniProt Q8N8J7) | 0.536 (active) | -0.012 (inactive) | -0.031 (inactive) | -0.028 (inactive) | – | -0.083 (inactive) | 0.015 (inactive) | -0.009 (inactive) | -0.037 (inactive) | 0.06 (inactive) |
| DYNC1I2 isoform 2 (UniProt Q13409) | 0.006 (inactive) | -0.054 (inactive) | -0.179 (inactive) | 0.061 (inactive) | 0.047 (inactive) | – | 0.018 (inactive) | 0.271 (inactive) | 0.044 (inactive) | 0.015 (inactive) |
| EVC2 (UniProt Q86UK5) | -0.263 (inactive) | -0.146 (inactive) | -0.006 (inactive) | -0.018 (inactive) | 0.046 (inactive) | -0.073 (inactive) | -0.054 (inactive) | 0.16 (inactive) | 0.06 (inactive) | -0.064 (inactive) |
